# Results: PubChem BioAssay AID1347383 (Zoeller Lab, School of Medicine, Boston University, 2020)
# The source made the active and inactive calls.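 Rule for the calls: active = cell survival after UV exposure 2 SD above solvent-only control wells at 10 µM, confirmed on one or two repeats; inactive = the rest.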
# Assay: protection of CHO cells from pyrene-fatty acid UV killing, primary screen, phospholipid biosynthesis inhibitor project, ZR-82 cells, Analyticon library, screen 2 (AID 1347383);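 note: survival reflects blocked phospholipid synthesis cutting uptake of the phototoxic fatty acid; compound and fatty acid exposure 3 h then viability read next day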
# Conditions: ZR-82 CHO cells, CellTiter Blue, at 10 µM, peroxisome-deficient CHO-K1 variant, with DGAT-1, DGAT-2 and ACAT inhibitors
row,SMILES,outcome
1,Oc1cc(O)c2c(c1)O[C@H](c1ccc(O)c(O)c1)[C@H](O)C2,inactive
2,COC(=O)/C=C/C1(O)C=CC(=O)C=C1,inactive
3,COc1cc(CC(C)C(C)Cc2ccc(O)c(OC)c2)ccc1O (stereo unspecified),inactive
4,COc1cc(O)cc2c1C(=O)CC(c1ccc(O)cc1)O2 (stereo unspecified),inactive
5,C=C1C(=O)OC2/C=C(\C)C3=CC(=O)C(C)(CC(OC(=O)/C(C)=C/COC(C)=O)C12)O3 (stereo unspecified),inactive
6,CC1=CC(=O)C2C(C)(C)CC(O)CC2(C)C1CO (stereo unspecified),inactive
7,CO[C@@H]1[C@H](OC(=O)/C=C/C(O)C(C)O)CC[C@]2(CO2)[C@H]1[C@@]1(C)O[C@@H]1CC=C(C)C (stereo partly specified),inactive
8,CC1=CC2=C(C(=O)OC2O)C(O)C2CC(C)(C)CC12 (stereo unspecified),inactive
9,C/C=C/CCC1Cc2cc(O)c(CCCC)c(O)c2C(=O)O1 (stereo unspecified),inactive
10,O=C(/C=C/c1ccc(O)cc1)c1ccc(O)cc1O,inactive
11,O=C(O)COC(=O)CCCCCCCO,inactive
12,COc1ccc2c(c1OC)C(=O)N1CCc3cc4c(cc3C(=O)C21O)OCO4 (stereo unspecified),inactive
13,COc1ccc(CC2C(=O)OCC2Cc2cc(OC)c3c(c2)OCO3)cc1OC (stereo unspecified),inactive
14,O=c1ccc2ccc(O)cc2o1,inactive
15,OCCc1ccc(O)cc1O,inactive
16,CC[C@H](C)C(=O)O[C@H]1CCC=C2C=C[C@H](C)[C@H](CC[C@H]3C[C@@H](O)CC(=O)O3)[C@H]21,inactive
17,COc1cc(CCc2ccc(OCC(O)C(C)(C)O)cc2)cc2c1OCO2 (stereo unspecified),inactive
18,CO[C@@H]1C(=O)CC[C@]2(O)CS[C@H](CC=C(C)C)[C@](C)(O)[C@@]12O,inactive
19,CC(O)C(O)c1ccc(OC(C)C(O)c2ccc(O)cc2)cc1 (stereo unspecified),inactive
20,Cc1cc(O)c2c3c(c(O)c4c(c13)OC(C)C4(C)C)C(=O)O2 (stereo unspecified),inactive
21,C/C=C/CCc1cc(O)c2c(c1)OC(C)C2CO (stereo unspecified),inactive
